Results published in PubChem BioAssay.

Test: adipocyte viability effects, profiling panel, cell-based, 3T3-L1 adipocytes, calcein-AM fluorescence, 48 h, basal (AID 1163); note: test concentration not given here
Details: 3T3-L1 adipocytes viability, higher = more signal
Work on `NC(=O)NCC#Cc1ccc2c(c1)[C@]1(C(=O)N2)[C@H](C(=O)N2CCN(c3ncccn3)CC2)[C@H]2C(=O)O[C@H](c3ccccc3)[C@H](c3ccccc3)N2[C@@H]1c1ccc(O)cc1` yielded a z-score of -0.173. `COc1ccc(C#Cc2ccc3c(c2)[C@]2(C(=O)N3)[C@H](c3ccc(O)cc3)N3[C@H](c4ccccc4)[C@H](c4ccccc4)OC(=O)[C@H]3[C@@H]2C(=O)Nc2nc3ccccc3s2)cc1` showed a z-score of 1.89. For `COCCCNC(=O)[C@@]1(Sc2ccc(C)cc2)CC(=O)N(C2Cc3ccccc3C2)[C@@H]1c1ccc(CO)cc1`, the z-score was 0.544. With `CCC1=C2CN(Cc3ccccc3)[C@@H](C(=O)Cc3ccccc3)C2C=CCC1` (stereo partly specified) the z-score was 1.47. In the case of `CCOC(=O)C1=C[C@@H](C(C)(C)C)N(S(=O)(=O)c2ccc(C)cc2)[C@H]1c1cccc2ccccc12`, the z-score is reported as -0.15. `C=CCC(OC(C)=O)[C@@H]1[C@@H](N(Cc2cc3ccccc3o2)C(=O)Cc2ccc(F)cc2)c2cc(OCCCO)ccc2N1C(=O)Cc1ccc2ccccc2c1` (stereo partly specified) gave a z-score of -0.136. In the case of `COC(=O)[C@@]1(Cc2ccc(OC)cc2)[C@H]2c3cc(C(=O)N4CCCC4)n(CCc4c[nH]c5ccc(OC)cc45)c3C[C@H]2CN1C(=O)c1ccccc1`, the z-score is reported as -0.791. With `COC(=O)[C@@]1(Cc2ccc(OC)cc2)[C@H]2c3cc(C(=O)N(C)C)n(Cc4ccc(C)o4)c3C[C@H]2CN1C(=O)c1ccccc1` the z-score was -0.0339. `CC(C)c1ccc(NN2C(C(O)c3ccc(F)cc3)C=CC3C(=O)N(c4ccccc4)C(=O)C32)cc1` (stereo unspecified) gave a z-score of -1.37. With `COc1cc2c(cc1O)C(C1CC1)N(C)CC2` (stereo unspecified) the z-score was 0.381. With `CCCCN1CC=CC23O[C@@H]4/C=C\CCCOC(=O)C4[C@H]2C(=O)N(CCO)[C@@H]3C1=O` (stereo partly specified) the z-score was 1.63. With `COCCCNC(=O)[C@@]1(CCC(=O)OC(C)(C)C)N=C(c2ccc(OCCCO)cc2)O[C@H]1c1ccccc1N=[N+]=[N-]` the z-score was 0.251. Molecule `CS(=O)(=O)CCOC(=O)C1=CC(c2ccc(CO)cc2)=CC(C2CC2)N(Cc2sc3ccccc3c2Cl)C=C1C(=O)OCCS(C)(=O)=O` (stereo unspecified) has a z-score of -0.716. Work on `COCCOC(=O)N1C(=O)[C@@]2(c3ccccc31)[C@H](C(=O)NC[C@H](O)c1ccccc1)[C@H]1C(=O)O[C@H](c3ccccc3)[C@H](c3ccccc3)N1[C@@H]2c1ccc(O)cc1` yielded a z-score of 2.18. `CN(C)C(=O)[C@]1(Cc2ccccc2CN=[N+]=[N-])N=C(c2ccc(OCCCO)cc2)O[C@@H]1c1ccccc1` gave a z-score of 0.894. `COc1cc(OC)c(C(O)C2C=CC3C(=O)N(Cc4ccccc4)C(=O)C3N2n2cnnc2)cc1Br` (stereo unspecified) showed a z-score of 0.767. Molecule `C=C[C@H](C)[C@H](OC(=O)Nc1ccc(SC)cc1)c1ccc(OCCO)cc1` has a z-score of 0.954. `CCOC(=O)C1=C[C@@H](C(C)C)N(S(=O)(=O)c2ccc(C)cc2)[C@H]1c1ccc(C(F)(F)F)cc1` showed a z-score of -0.448. For `CCOC(=O)C[C@H]1[C@H](OC(=O)c2ccc(-c3ccccc3)cc2)[C@@H](NC(=O)CC(C)C)c2cc(OCCCO)ccc2N1C(=O)c1ccc2ccccc2n1`, the z-score was 0.556. For `COc1cccc(C)c1NC(=O)O[C@H]1[C@H](OC(=O)Nc2ccccc2-c2ccccc2)[C@H](OC(=O)Nc2ccccc2-c2ccccc2)[C@@H](OC)O[C@@H]1CO`, the z-score was 0.328. `C=C(COC)C(=O)CC[C@@H](OC(C)=O)c1cccc(OCCO)c1` showed a z-score of 0.617. For `C=CCNC(=O)[C@@H]1[C@H]2C(=O)O[C@H](c3ccccc3)[C@H](c3ccccc3)N2[C@H](c2ccc(OCCO)cc2)[C@@]12C(=O)N(C(=O)OCCOC)c1ccc(C#Cc3ccc(OC)cc3)cc12`, the z-score was 0.786. In the case of `CCCNC(=O)[C@@]1(C)c2ccccc2C(=O)N(c2ccc(C)cn2)[C@H]1c1ccc(CO)cc1`, the z-score is reported as 0.343. `CC(=O)NCCCC[C@@H]1NC(=O)[C@@H]2C[C@H](C(=O)NCCCCCN)[C@H](c3ccc(O)cc3)N2C1=O` showed a z-score of 0.42. For `CC1CC/C=C\[C@H]2OC34C=CCN(Cc5ccccc5)C(=O)[C@H]3N(C(CO)C(C)C)C(=O)[C@@H]4C2C(=O)O1` (stereo partly specified), the z-score was 0.493. In the case of `COc1ccc(CCNC(=O)[C@@]2(c3ccc([N+](=O)[O-])cc3)CC(=O)N(C3CCCCC3)[C@@H]2c2ccc(CO)cc2)cc1`, the z-score is reported as 0.414. For `C=CCC(OC(C)=O)[C@@H]1[C@@H](N(Cc2cccc3ccccc23)C(=O)Cc2ccc(OC)cc2)c2cc(OCCCO)ccc2N1C(=O)c1ccc(-c2ccccc2)cc1` (stereo partly specified), the z-score was 1.12. With `COc1ccc([Si](C)(C)[C@@H]2[C@@H](CCO)O[C@]3(C(=O)N(Cc4ccccc4)c4ccc(NC(=O)[C@H](C)O)cc43)[C@H]2C)cc1` the z-score was 0.641. For `[N-]=[N+]=Nc1ccccc1[C@@H]1OC(c2ccc(OCCCO)cc2)=N[C@]1(Cc1ccccc1)C(=O)O`, the z-score was 0.344. In the case of `COc1ccc([C@H]2OC[C@@H]3C[C@H](Cc4ccccc4)C(=O)N32)cc1`, the z-score is reported as -0.835. For `CC(C)N1CC=CC23O[C@@H]4C=CCCOC(=O)C4[C@H]2C(=O)N(CCCO)[C@@H]3C1=O` (stereo partly specified), the z-score was 1.36. Molecule `COc1ccc([Si](C)(C)[C@@H]2[C@@H](CCO)O[C@]3(C(=O)N(Cc4cccc(NC(=O)[C@H](C)O)c4)c4ccccc43)[C@H]2C)cc1` has a z-score of -0.578. Work on `NCCCCCNC(=O)[C@@H]1C[C@@H]2C(=O)N[C@@H](CCCCN)C(=O)N2[C@@H]1c1ccc(O)cc1` yielded a z-score of -0.426. In the case of `C=CCN1Cc2ccccc2[C@@H]2OC(c3ccc(OCCCO)cc3)=N[C@]2(CC=C)C1=O`, the z-score is reported as 1.44. For `C=CCNC(=O)[C@@H]1[C@H]2C(=O)O[C@H](c3ccccc3)[C@H](c3ccccc3)N2[C@H](c2ccccc2OCCO)[C@@]12C(=O)N(C(=O)OCCOC)c1ccc(C#CC3(O)CCCCCC3)cc12`, the z-score was 1.21. Molecule `CC(C)N1C(=O)c2ccccc2[C@@H](C(=O)NCCN2CCOCC2)[C@@H]1c1ccc(CO)cc1` has a z-score of -0.973.
